Bioassay records (PubChem)
This is a sample that favours compounds with a hit; in the whole collection about 2.4% have one here.
TLR4-MyD88 BLA – inhibitors of human TLR4-MyD88 binding. O00206+Q99836. 0.18% of 200,000 active. HeLa CL3-4 TLR4/MyD88 BLA complementation, FRET ratio. inhibition, % at 8.4 µM; in the data active means inhibition above about 25%
Target sequence (O00206 whole entry, looked up): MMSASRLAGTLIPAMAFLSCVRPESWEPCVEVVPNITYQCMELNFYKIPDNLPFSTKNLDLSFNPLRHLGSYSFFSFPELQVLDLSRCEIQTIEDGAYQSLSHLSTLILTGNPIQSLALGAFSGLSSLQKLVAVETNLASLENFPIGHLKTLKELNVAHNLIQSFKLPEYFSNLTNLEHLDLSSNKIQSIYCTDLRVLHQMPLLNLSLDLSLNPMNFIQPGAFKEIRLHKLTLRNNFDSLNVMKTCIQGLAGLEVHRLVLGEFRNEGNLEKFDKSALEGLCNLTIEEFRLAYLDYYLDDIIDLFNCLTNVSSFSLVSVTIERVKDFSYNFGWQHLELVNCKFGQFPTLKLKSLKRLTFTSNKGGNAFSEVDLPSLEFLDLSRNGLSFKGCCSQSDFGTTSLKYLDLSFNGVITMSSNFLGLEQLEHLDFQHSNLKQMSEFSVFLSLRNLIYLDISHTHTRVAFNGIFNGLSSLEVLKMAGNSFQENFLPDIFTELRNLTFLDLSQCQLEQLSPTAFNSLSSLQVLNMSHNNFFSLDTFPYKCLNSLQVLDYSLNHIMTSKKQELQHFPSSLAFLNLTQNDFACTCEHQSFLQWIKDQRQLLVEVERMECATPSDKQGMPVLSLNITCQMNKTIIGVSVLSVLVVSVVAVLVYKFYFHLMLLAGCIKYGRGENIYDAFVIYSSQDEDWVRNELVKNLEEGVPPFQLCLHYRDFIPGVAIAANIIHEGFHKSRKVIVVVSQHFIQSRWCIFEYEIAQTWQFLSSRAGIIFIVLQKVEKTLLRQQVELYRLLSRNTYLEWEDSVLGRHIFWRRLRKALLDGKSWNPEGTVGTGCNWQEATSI
Target sequence (Q99836 whole entry, looked up): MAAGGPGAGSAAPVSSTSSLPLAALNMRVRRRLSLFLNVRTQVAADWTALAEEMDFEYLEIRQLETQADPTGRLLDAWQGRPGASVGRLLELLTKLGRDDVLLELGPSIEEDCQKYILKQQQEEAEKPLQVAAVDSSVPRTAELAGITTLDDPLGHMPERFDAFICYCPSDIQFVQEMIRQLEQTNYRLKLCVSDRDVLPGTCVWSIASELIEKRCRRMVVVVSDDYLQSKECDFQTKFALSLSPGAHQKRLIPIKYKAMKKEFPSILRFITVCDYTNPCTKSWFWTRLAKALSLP
HSF1 activator – increases HSF-1 driven luciferase reporter signal | NIH3T3-HGL HSF-1 luciferase reporter, MG132, 8 h; 100% = twice DMSO control signal | activation, % at 9 µM | 1.7% of 300,000 active;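 active means mean replicate activation of at least 50% with a set share of replicates each reaching 50%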
HSF1 inh – HSF1 inhibition. NIH3T3-HGL HSE-luciferase, MG132-induced, luminescence 8 h; stronger effect = lower value. activity change, negative = inhibition, % at 7.5 µM (by protocol). 0.77% of 300,000 active;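 active means more than half of replicate wells show activity change below -50%, luminescence cut by over half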;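 further: luciferase reports HSF-1 transcriptional activity via heat shock element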
TLR9-MyD88 inh – blocks human TLR9 binding to MyD88. Q9NR96+Q99836. CHO BLA complementation TLR9-MyD88, CCF4 FRET ratio. inhibition, % at 4.98 µM. 0.21% of 340,000 active. AID 504734;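 active means inhibition above the mean over all tested compounds plus 3 SD, cut at about 21% in these data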
NOD2 RIPK2 PPI – NOD2-RIPK2 protein interaction inhibition; O43353; CHO BLA complementation NOD2-RIPK2, CCF4 ratio; inhibition, % at 4.98 µM; 0.38% of 360,000 active; in the data active means inhibition above about 21%
Large screens that a line does not name were inactive.

CC(C)(C)c1ccc(C(=O)Nc2ccc([N+](=O)[O-])cn2)cc1	HSF1 activator 54
CN(CCc1ccccc1)C(=O)c1cc(COc2cccc(C(F)(F)F)c2)on1	HSF1 activator 185.7 (no result: TLR4-MyD88 BLA)
CCN1CCN(C(=O)CCCCCn2c(=O)[nH]c3cc(C(=O)OC)ccc3c2=O)CC1	none
O=C(Oc1ccc(-c2cnc3ccccc3n2)cc1)c1cc([N+](=O)[O-])ccc1Cl	HSF1 activator 80
COc1ccc(NC(=O)c2cnc(C)cn2)cc1-n1cnnn1	HSF1 inh -59.7
CCc1cccc(NS(=O)(=O)c2ccc3c(c2)NC(=O)C(C)S3)c1 (stereo not drawn)	HSF1 activator 77 (no result: TLR4-MyD88 BLA)
CN(C)C=NC(=O)c1cc(C(=O)c2ccc(C(C)(C)C)cc2)c[nH]1	HSF1 activator 50
Oc1cc(-c2ccc(N3CCCCC3)nc2)cc2cccnc12	NOD2 RIPK2 PPI 22.3 (no result: TLR4-MyD88 BLA, HSF1 activator, HSF1 inh)
CCC(=O)Nc1cccc(NC(=S)NC(=O)c2ccccc2)c1	HSF1 activator 54
CC(C)c1ccccc1NC(=O)c1ccc2ncsc2c1	none (no result: TLR4-MyD88 BLA)
COc1cccc(NC(=O)Cn2c(=O)oc3cc(S(=O)(=O)N4CCCC4)ccc32)c1	HSF1 inh -56.3 (no result: TLR4-MyD88 BLA)
CC(=O)C1=C(C)NC(SCC(N)=O)=C(C#N)C1c1ccco1 (stereo not drawn)	none
Oc1c(Br)cc(Br)cc1/C=N/NC(=S)N[C@H]1CC2C=CC1C2 (stereo partly drawn)	none (no result: TLR4-MyD88 BLA)
O=C(CSCCS(=O)(=O)c1ccc(Cl)cc1)Nc1ccccc1	none (no result: TLR4-MyD88 BLA)
CCOC(=O)c1c(NC(=O)COC(=O)c2cccc([N+](=O)[O-])c2)sc(C(=O)N(C)C)c1C	none (no result: TLR4-MyD88 BLA, HSF1 activator, HSF1 inh)
O=C(Nc1ccc(Cl)c(Cl)c1)Nc1ccccc1C(=O)O	HSF1 activator 67.8
CCOc1ccc(OCc2cccc(C(=O)N3CCCCCC3)c2)cc1	none
CCN1CCN(CCNC(=O)CCCCCn2c(=O)[nH]c3cc(C(=O)OC)ccc3c2=O)CC1	HSF1 inh -54
Cc1ccsc1C(=O)OCc1nnc(-c2ccccc2)o1	none (no result: TLR4-MyD88 BLA, HSF1 activator, HSF1 inh)
CCOC(=O)c1cnn(-c2ccccc2)c1-n1cccc1	HSF1 inh -74
Oc1ccc(-c2nc3ccccc3s2)c(O)c1	HSF1 activator 61 (no result: TLR4-MyD88 BLA)
CCOC(=O)Nc1ccc2c(c1)N(C(=O)CCN1CCN(C)CC1)c1ccccc1S2	none
CCOc1ccc(OCc2cccc(C(=O)N3CCCC3)c2)cc1	HSF1 inh -51
CC(/C=C\c1ccccc1)=C/C(=O)O	none (no result: TLR4-MyD88 BLA)
CC1(C(=O)NS(=O)(=O)c2ccccc2Cl)CCN1C(=O)C1CCCCC1 (stereo not drawn)	none (no result: TLR4-MyD88 BLA, HSF1 activator, HSF1 inh, TLR9-MyD88 inh)
Cc1ccc(S(=O)(=O)c2c(N)n(Cc3ccco3)c3nc4ccccc4nc23)cc1C	HSF1 activator 73
COc1ccccc1N1CCN(C(=S)Nc2ccc(F)cc2)CC1	HSF1 inh -72.5 (no result: TLR4-MyD88 BLA)
CCCCCCn1cc(CN2CC(N3CCCCC3)CS2(=O)=O)nn1 (stereo not drawn)	none (no result: TLR4-MyD88 BLA, HSF1 activator, HSF1 inh, TLR9-MyD88 inh)
COc1ccc(C(=O)C2CCCN(S(=O)(=O)N(C)C)C2)c(C)c1 (stereo not drawn)	none (no result: TLR4-MyD88 BLA)
Cc1ccc(/C=N/N2C(=O)c3ccccc3NC2c2ccc(C)cc2)cc1 (stereo not drawn)	HSF1 activator 55
CCCNC(=S)NC1CC2CCCC(C1)N2Cc1ccc(F)cc1 (stereo not drawn)	HSF1 inh -61 (no result: TLR4-MyD88 BLA)
CC1(C)CC(=O)c2c(O)cc(OCc3ccc([N+](=O)[O-])cc3)cc2O1	HSF1 activator 94.6
O=C(Nc1csc([N+](=O)[O-])c1)Nc1c(Cl)cccc1Cl	none (no result: TLR4-MyD88 BLA)
Cn1c(=O)c2c(ncn2CCOC(=O)C(C)(C)Oc2ccc(Cl)cc2)n(C)c1=O	none (no result: TLR4-MyD88 BLA, HSF1 activator, HSF1 inh)
O=C(Nc1cccc(Cl)c1)Nc1ccccc1C(=O)O	none (no result: TLR4-MyD88 BLA)
Cc1ccc(NC2=CC(=O)C(=O)c3ccccc32)cc1	HSF1 activator 79.8
CCOc1ccc(N=Nc2c(N)[nH][nH]c2=O)cc1	HSF1 inh -78
Cc1nc2ccc(NC(=O)c3sccc3C)cc2s1	HSF1 activator 61
COC(=O)[C@H](CCSC)NC(=O)c1cccnc1SC	none (no result: TLR4-MyD88 BLA)
Cc1ccc(C(=O)Nc2cccc(-c3cnc4ccccc4n3)c2)cc1	HSF1 inh -61
Cc1cc2c(cc1C)C(c1cccc([N+](=O)[O-])c1)CC(=O)N2 (stereo not drawn)	HSF1 activator 63
CC(C)CCn1c(N)c(S(=O)(=O)c2cccs2)c2nc3ccccc3nc21	HSF1 activator 104
Cc1ccc(N2C(=O)[C@@H]3C(C(=O)C(c4ccccc4)c4ccccc4)=NN[C@@H]3C2=O)cc1	HSF1 activator 53
CN(Cc1ccccc1)C(=O)Cn1nnc(-c2ccccc2)c1COc1ccccc1	none (no result: TLR4-MyD88 BLA, HSF1 activator, HSF1 inh, TLR9-MyD88 inh)
CCn1c(C)cc(/C=C2/SC(=S)N(CC(=O)O)C2=O)c1C	HSF1 inh inconclusive
c1ccc2c(c1)nnn1c3ccccc3nc21	HSF1 activator 62 (no result: TLR9-MyD88 inh, NOD2 RIPK2 PPI)
O=C(COc1ccc(Cl)cc1)NCCN1CCCCC1	HSF1 inh -55
COc1ccccc1NC(=O)COC(=O)c1c(NC(C)=O)sc(C)c1C	none (no result: TLR4-MyD88 BLA, HSF1 activator, HSF1 inh)
COc1ccc(CCNC(=O)Nc2cccc([N+](=O)[O-])c2)cc1OC	HSF1 activator 71.5
Cc1csc(C(C)NC(=O)c2ccc(OC3CCN(CCc4ccccc4)CC3)cc2)n1 (stereo not drawn)	none (no result: TLR4-MyD88 BLA)
Cc1cnc(C(=O)N2CCN(S(=O)(=O)c3ccc(F)c(F)c3F)CC2)cn1	none (no result: TLR4-MyD88 BLA, HSF1 activator, HSF1 inh)
COc1ccc2cc3c(N)nn(C(=O)c4ccccc4[N+](=O)[O-])c3nc2c1	HSF1 inh -53
CCOC(=O)c1c(C)[nH]c(C)c1C(=O)COc1ncnc2cc([N+](=O)[O-])ccc12	HSF1 activator 66
COc1ccc(OC)c(C(=O)COC(=O)c2[nH]c(C)c(C(C)=O)c2C)c1	none (no result: TLR4-MyD88 BLA, HSF1 activator, HSF1 inh)
O=C(CSc1cccc2cccnc12)N1CCCC1	HSF1 activator 60
O=C(CNS(=O)(=O)c1cccc(Cl)c1)OCc1csc(-c2ccccc2)n1	none
COc1cc(OC)c(N(C)S(=O)(=O)c2cccc(C(=O)Nc3nnc(C4CC4)s3)c2)cc1Cl	HSF1 activator 130.9 (no result: TLR4-MyD88 BLA)
CCN(c1ccccc1)S(=O)(=O)c1ccc(Cl)c(NC(=O)CSc2nncs2)c1	none
Oc1ccc(-c2nc3ccccc3s2)cc1	none (no result: TLR4-MyD88 BLA)
O=C(N1CCOCC1)C12CC3CC(C1)CC(C(=O)N1CCOCC1)(C3)C2	none
COC(=O)c1ccc(N(CC(=O)NC2CCCCC2)C(=O)CNC(=O)c2ccco2)cc1	HSF1 activator 71 (no result: TLR4-MyD88 BLA)
CC(C)(C)c1[nH]ncc1[N+](=O)[O-]	HSF1 activator 52
CCc1ccc(N(C(=O)c2snc(C(N)=O)c2N)C(C(=O)NCCC(C)C)c2c[nH]c3ccccc23)cc1 (stereo not drawn)	HSF1 activator 56.7
COc1ccc(CCC(=O)Nc2nc(C)c(C(=O)N(C)C)s2)cc1	none (no result: TLR4-MyD88 BLA)
COc1cc(C(=O)NCc2nnc(SCC(=O)N3CCC(C)CC3)o2)cc(OC)c1OC	none
CC1CCC2(CC1)NC(=O)N(CC(=O)N1c3ccccc3CC1C)C2=O (stereo not drawn)	none (no result: TLR4-MyD88 BLA, HSF1 activator, HSF1 inh)
Cc1c(C(=O)NC2CCCCC2C)oc2ccccc12 (stereo not drawn)	none (no result: TLR4-MyD88 BLA)
